# Source: PubChem BioAssay (EPA / NIEHS)
# Inconclusive results are not listed. Active and inactive are the calls of the source. The calls were made as follows: active = hit-call score of the fitted dose curve at least 0.9, where 1 is the maximum; inconclusive = response in the unintended direction; inactive = score below 0.9.
# Experiment: TOX21_p53_BLA_p4_viability: Viability Assessment in the Tox21 HCT-116 p53 Agonism Beta-lactamase Assay, Phase 4 (AID 2283597);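 also: hits lower the luminescence signal meaning cytotoxicity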
# Source text: TOX21_p53_BLA_p4 is a cell-based, single-readout assay that uses HCT116, a human intestinal cell line, […] in a 1536-well plate.TOX21_p53_BLA_p4_viability is an assay readout measuring cellular ATP content and detected with CellTiter-Glo Luciferase-coupled ATP quantitation.TOX21_p53_BLA_p4_viability used a type of viability reporter where loss-of-signal activity can be used to understand changes in the cell viability. Furthermore, this assay endpoint can be referred to as a secondary readout, because this assay has produced multiple assay endpoints where this one serves a viability function. To generalize the intended target to other relatable targets, this assay endpoint is annotated to the cell cycle intended target family, where the subfamily is cytotoxicity.
# Thawing Method: Place 14 mL of pre-warmed thaw medium into a 15 mL of conical tub. Remove the vial of cells to be thawed from liquid nitrogen and thaw rapidly by placing at 37C in a water bath with gentle agitation for 1-2 minutes. Decontaminate the vial by wiping with 70% ethanol before opening in a biological safety cabinet. Transfer the vial contents drop-wise into 14 mL of thaw medium in a sterile 15-mL conical tub. Centrifuge cells at 900 rpm for 4 minutes and resuspend in thaw medium. Transfer contents to the T75 tissue culture flask containing Thaw Medium and place flask in a humidified 37C/5% CO2 incubator. Switch to growth medium at first passage.Propagation Method: Aspirate medium, rinse once in DPBS, add 0.25% Trypsin/EDTA and swirl to coat the cell evenly. Add an equal volume of Growth Medium to inactivate Trypsin after 2-3 minutes incubation at 37C. Centrifuge cells at 900 rpm for 4 minutes and resuspend in growth medium. Cell should be passage or fed at least twice a week.Assay Protocol: Harvest cells from culture in growth medium and resuspend in assay medium. 2.2 Dispense 4000 cells/5 uL/well into 1536-well black/clear bottom plates using a Multidrop dispenser. After the cells were incubated at 37C for 5 hours, 23 nL of compounds dissolved in DMSO were transferred to the assay plate by a PinTool resulting in a 217-fold dilution. Incubate the plates for 16 hours at 37C, 5% CO2. Add 1 uL of 6X LiveBLAzer FRET B/G (CCF4-AM) Substrate Mixture to each well using a BioRAPTR dispenser and incubate the plates at room temperature for 2 hours. Measure fluorescence intensity at 460 and 530 nm emission and 405 nm excitation by an Envision detector. Data is expressed as the ratio of 460nm/530nm emissions. Add 4 uL of Cell-titer Glo to each well using BioRAPTR and incubate the plates at room temperature for […]. For cell viability readout that measures cytotoxicity, 4 ul/well of CellTiter-Glo reagent was added into the assay plates using a Flying Reagent Dispenser. After 30 min incubation at room temperature, the luminescence intensity in the plates was measured using a ViewLux plate reader.
Compound,outcome,AC50
C[C@]12CCC(=O)C=C1C=C[C@@H]1[C@@H]2CC[C@@]2(C)[C@H]1CC[C@@]21CCC(=O)O1,inactive,–
c1ccc(SSc2ccccc2)cc1,inactive,–
C/C=C1\NC(=O)[C@H]2CSSCC/C=C/[C@H](CC(=O)N[C@H](C(C)C)C(=O)N2)OC(=O)C(C(C)C)NC1=O (stereo not given in full),–,0.735 µM (active)
O=C(Cn1cnnn1)N[C@@H]1C(=O)N2C(C(=O)O)=C(CSc3nncs3)CS[C@H]12,inactive,–
CCN(CC)C(=O)Nc1ccc(OCC(O)CNC(C)(C)C)c(C(C)=O)c1 (stereo not given),inactive,–
Nc1nc(-c2ccccc2)c(Br)c(=O)[nH]1,inactive,–
CCCCC(O)c1ccccc1 (stereo not given),inactive,–
COC(=O)[C@H]1[C@H]2C[C@@H]3c4[nH]c5cc(OC)ccc5c4CCN3C[C@H]2C[C@@H](OC(=O)/C=C/c2cc(OC)c(OC)c(OC)c2)[C@@H]1OC,inactive,–
CC(CNC1CCCCC1)OC(=O)c1ccccc1 (stereo not given),inactive,–
CC1(C)[C@@H]2CC[C@@]1(C)[C@H](OC(=O)CSC#N)C2,inactive,–
OCCOCCOCCOCCOCCO,inactive,–
CCCCCCCCCCCCCCCCN,inactive,–
Clc1ccc2n[nH]nc2c1,inactive,–
COC(=O)C1=C(C)NC(C)=C(C(=O)O[C@@H]2CCCN(Cc3ccccc3)C2)[C@@H]1c1cccc([N+](=O)[O-])c1,inactive,–
CN(C)c1ccc(C2(c3ccc(N(C)C)cc3)OC(=O)c3cc(N(C)C)ccc32)cc1,inactive,–
Nc1ccccn1,inactive,–
O=C1c2c(O)cccc2[C@H]([C@@H]2O[C@H](CO)[C@@H](O)[C@H](O)[C@H]2O)c2cc(CO)cc(O)c21,inactive,–
COC1[C@@H](O[C@@H]2O[C@H](C)[C@@H](O[C@H]3C[C@@](C)(O)[C@H](OC(=O)CC(C)C)[C@H](C)O3)[C@H](N(C)C)[C@H]2O)[C@@H](CC=O)C[C@@H](C)[C@@H](O)/C=C/C=C/C[C@@H](C)OC(=O)C[C@H]1OC(C)=O (stereo not given in full),inactive,–
OCCN(CCO)CCN(CCO)CCO,inactive,–
Cc1c(C(N)=O)cc([N+](=O)[O-])cc1[N+](=O)[O-],inactive,–

Compound,outcome,AC50
OC[C@H]1O[C@@H](O[C@H]2[C@H](O)[C@@H](O)C(O)O[C@@H]2CO)[C@H](O)[C@@H](O)[C@@H]1O (stereo not given in full),inactive,–
Nc1ncnc2c1ncn2[C@@H]1O[C@H](COP(=O)(O)OP(=O)(O)OP(=O)(O)O)[C@@H](O)[C@H]1O,inactive,–
CCCCCCCCCCCCCCN(C)C,inactive,–
COC(=O)C1=C(C)NC(C)=C(C(=O)OC(C)(C)CN(C)CCC(c2ccccc2)c2ccccc2)C1c1cccc([N+](=O)[O-])c1 (stereo not given),inactive,–
CC(=O)OC(C)OC(=O)C(C)c1ccc(-c2ccccc2)c(F)c1 (stereo not given),inactive,–
CSc1ccc2c(c1)C(N1CCN(C)CC1)Cc1ccccc1S2 (stereo not given),–,34.5 µM (active)
CCCCCC=CCC=CCCCCCCCC(=O)OCC,inactive,–
C[N+]1([O-])CCOCC1,inactive,–
O=C(O)CCCl,inactive,–
O=C(O)Cc1sc(-c2ccccc2)nc1-c1ccc(Cl)cc1,inactive,–
Cc1cc(C)c(N=Nc2c(O)c(S(=O)(=O)O)cc3cc(S(=O)(=O)O)ccc23)cc1C,inactive,–
COc1cc(CNC(=O)CCCC/C=C/C(C)C)ccc1O,inactive,–
NC(=O)C(=O)NN=Cc1ccc([N+](=O)[O-])o1,–,42.3 µM (active)
CCN(CC)c1ccc(C(=C2C=CC(=[N+](CC)CC)C=C2)c2ccccc2)cc1,–,1.94 µM (active)
CCC(=O)c1ccc2c(c1)N(CCCN1CCN(CCO)CC1)c1ccccc1S2,–,33.3 µM (active)
CC(=O)CCc1ccc(OC(C)=O)cc1,inactive,–
CC(C)Nc1cccnc1N1CCN(C(=O)c2cc3cc(NS(C)(=O)=O)ccc3[nH]2)CC1,inactive,–
CN1C(=O)OC(C)(C)C1=O,inactive,–
CCC(=O)OCC(=O)[C@@]1(OC(=O)CC)[C@@H](C)C[C@H]2[C@@H]3CCC4=CC(=O)C=C[C@]4(C)[C@@]3(F)[C@@H](O)C[C@@]21C,inactive,–
COc1ccc2cc1Oc1cc3c(cc1OC)CC[N+](C)(C)[C@H]3Cc1ccc(cc1)Oc1c(OC)c(OC)cc3c1[C@@H](C2)[N+](C)(C)CC3,inactive,–
